The chains are these.
T1: RBFOX1 RRM (Homo sapiens, UniProt Q9NWB1 109-208)
T1 sequence: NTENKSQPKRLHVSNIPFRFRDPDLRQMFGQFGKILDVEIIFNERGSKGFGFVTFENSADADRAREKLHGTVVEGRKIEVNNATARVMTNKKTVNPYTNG

B1: ACUAAUA (DNA:RNA)
RNA: GGGAGACCGGAAUUCAGAUUGUCCACUAAUAUUAAAUCCCGUCGUAGCCACCA
DNA 1: CAATCTGAATTCCGGTCTCCC
DNA 2: TGGTGGCTACGACGGGATT
B2: UCAUCUC (DNA:RNA)
RNA: B1 RNA with A25U, U27A, A28U, A29C, A31C
DNA 1: CAATCTGAATTCCGGTCTCCC
DNA 2: TGGTGGCTACGACGGGATT
B3: ACUUGAA (DNA:RNA)
RNA: B1 RNA with A28U, A29G, U30A
DNA 1: CAATCTGAATTCCGGTCTCCC
DNA 2: TGGTGGCTACGACGGGATT
B4: UAACAGC (DNA:RNA)
RNA: B1 RNA with A25U, C26A, U27A, A28C, U30G, A31C
DNA 1: CAATCTGAATTCCGGTCTCCC
DNA 2: TGGTGGCTACGACGGGATT
B5: CCUUGGA (DNA:RNA)
RNA: B1 RNA with A25C, A28U, A29G, U30G
DNA 1: CAATCTGAATTCCGGTCTCCC
DNA 2: TGGTGGCTACGACGGGATT
B6: UGAGAAC (DNA:RNA)
RNA: B1 RNA with A25U, C26G, U27A, A28G, U30A, A31C
DNA 1: CAATCTGAATTCCGGTCTCCC
DNA 2: TGGTGGCTACGACGGGATT
B7: GACUAUG (DNA:RNA)
RNA: B1 RNA with A25G, C26A, U27C, A28U, A31G
DNA 1: CAATCTGAATTCCGGTCTCCC
DNA 2: TGGTGGCTACGACGGGATT
B8: UAACGUU (DNA:RNA)
RNA: B1 RNA with A25U, C26A, U27A, A28C, A29G, A31U
DNA 1: CAATCTGAATTCCGGTCTCCC
DNA 2: TGGTGGCTACGACGGGATT
B9: GCACGCG (DNA:RNA)
RNA: B1 RNA with A25G, U27A, A28C, A29G, U30C, A31G
DNA 1: CAATCTGAATTCCGGTCTCCC
DNA 2: TGGTGGCTACGACGGGATT
B10: CGCGUCG (DNA:RNA)
RNA: GGGAGACCGGAAUUCAGAUUGUCCCGCGUCGUUAAAUCCCGUCGUAGCCACCA
DNA 1: CAATCTGAATTCCGGTCTCCC
DNA 2: TGGTGGCTACGACGGGATT
B11: CGCACGC (DNA:RNA)
RNA: B10 RNA with G28A, U29C, C30G, G31C
DNA 1: CAATCTGAATTCCGGTCTCCC
DNA 2: TGGTGGCTACGACGGGATT
B12: GCACGUC (DNA:RNA)
RNA: B1 RNA with A25G, U27A, A28C, A29G, A31C
DNA 1: CAATCTGAATTCCGGTCTCCC
DNA 2: TGGTGGCTACGACGGGATT
B13: GCGCAGA (DNA:RNA)
RNA: B1 RNA with A25G, U27G, A28C, U30G
DNA 1: CAATCTGAATTCCGGTCTCCC
DNA 2: TGGTGGCTACGACGGGATT
B14: GCACCCG (DNA:RNA)
RNA: B10 RNA with C25G, G26C, C27A, G28C, U29C
DNA 1: CAATCTGAATTCCGGTCTCCC
DNA 2: TGGTGGCTACGACGGGATT
B15: GCGUCCG (DNA:RNA)
RNA: B10 RNA with C25G, G26C, C27G, G28U, U29C
DNA 1: CAATCTGAATTCCGGTCTCCC
DNA 2: TGGTGGCTACGACGGGATT
B16: GCGCACC (DNA:RNA)
RNA: B1 RNA with A25G, U27G, A28C, U30C, A31C
DNA 1: CAATCTGAATTCCGGTCTCCC
DNA 2: TGGTGGCTACGACGGGATT
B17: CGCCACG (DNA:RNA)
RNA: B10 RNA with G28C, U29A
DNA 1: CAATCTGAATTCCGGTCTCCC
DNA 2: TGGTGGCTACGACGGGATT
B18: GCGCACG (DNA:RNA)
RNA: B1 RNA with A25G, U27G, A28C, U30C, A31G
DNA 1: CAATCTGAATTCCGGTCTCCC
DNA 2: TGGTGGCTACGACGGGATT
B19: GCACCGC (DNA:RNA)
RNA: B1 RNA with A25G, U27A, A28C, A29C, U30G, A31C
DNA 1: CAATCTGAATTCCGGTCTCCC
DNA 2: TGGTGGCTACGACGGGATT
B20: GCACGCU (DNA:RNA)
RNA: B1 RNA with A25G, U27A, A28C, A29G, U30C, A31U
DNA 1: CAATCTGAATTCCGGTCTCCC
DNA 2: TGGTGGCTACGACGGGATT
B21: CUGCAGA (DNA:RNA)
RNA: B1 RNA with A25C, C26U, U27G, A28C, U30G
DNA 1: CAATCTGAATTCCGGTCTCCC
DNA 2: TGGTGGCTACGACGGGATT
B22: AUUUAGA (DNA:RNA)
RNA: B1 RNA with C26U, A28U, U30G
DNA 1: CAATCTGAATTCCGGTCTCCC
DNA 2: TGGTGGCTACGACGGGATT
B23: GAACGUU (DNA:RNA)
RNA: B1 RNA with A25G, C26A, U27A, A28C, A29G, A31U
DNA 1: CAATCTGAATTCCGGTCTCCC
DNA 2: TGGTGGCTACGACGGGATT
B24: CGGCGCA (DNA:RNA)
RNA: B10 RNA with C27G, G28C, U29G, G31A
DNA 1: CAATCTGAATTCCGGTCTCCC
DNA 2: TGGTGGCTACGACGGGATT
B25: CCGCUCA (DNA:RNA)
RNA: B10 RNA with G26C, C27G, G28C, G31A
DNA 1: CAATCTGAATTCCGGTCTCCC
DNA 2: TGGTGGCTACGACGGGATT
B26: UUAGAAU (DNA:RNA)
RNA: B1 RNA with A25U, C26U, U27A, A28G, U30A, A31U
DNA 1: CAATCTGAATTCCGGTCTCCC
DNA 2: TGGTGGCTACGACGGGATT
B27: GUAUACC (DNA:RNA)
RNA: B1 RNA with A25G, C26U, U27A, A28U, U30C, A31C
DNA 1: CAATCTGAATTCCGGTCTCCC
DNA 2: TGGTGGCTACGACGGGATT
B28: GUGCUGU (DNA:RNA)
RNA: B10 RNA with C25G, G26U, C27G, G28C, C30G, G31U
DNA 1: CAATCTGAATTCCGGTCTCCC
DNA 2: TGGTGGCTACGACGGGATT
B29: UUGGCUG (DNA:RNA)
RNA: B10 RNA with C25U, G26U, C27G, U29C, C30U
DNA 1: CAATCTGAATTCCGGTCTCCC
DNA 2: TGGTGGCTACGACGGGATT
B30: UUGGCUC (DNA:RNA)
RNA: B1 RNA with A25U, C26U, U27G, A28G, A29C, A31C
DNA 1: CAATCTGAATTCCGGTCTCCC
DNA 2: TGGTGGCTACGACGGGATT
B31: CGGCUGU (DNA:RNA)
RNA: B10 RNA with C27G, G28C, C30G, G31U
DNA 1: CAATCTGAATTCCGGTCTCCC
DNA 2: TGGTGGCTACGACGGGATT
B32: GUGGCUG (DNA:RNA)
RNA: B10 RNA with C25G, G26U, C27G, U29C, C30U
DNA 1: CAATCTGAATTCCGGTCTCCC
DNA 2: TGGTGGCTACGACGGGATT
B33: UGGGCUC (DNA:RNA)
RNA: B10 RNA with C25U, C27G, U29C, C30U, G31C
DNA 1: CAATCTGAATTCCGGTCTCCC
DNA 2: TGGTGGCTACGACGGGATT
B34: UGGCUCU (DNA:RNA)
RNA: B10 RNA with C25U, C27G, G28C, G31U
DNA 1: CAATCTGAATTCCGGTCTCCC
DNA 2: TGGTGGCTACGACGGGATT
B35: CUGUGGC (DNA:RNA)
RNA: B10 RNA with G26U, C27G, G28U, U29G, C30G, G31C
DNA 1: CAATCTGAATTCCGGTCTCCC
DNA 2: TGGTGGCTACGACGGGATT
B36: CUGGCUC (DNA:RNA)
RNA: B10 RNA with G26U, C27G, U29C, C30U, G31C
DNA 1: CAATCTGAATTCCGGTCTCCC
DNA 2: TGGTGGCTACGACGGGATT
B37: CCCUGGC (DNA:RNA)
RNA: B10 RNA with G26C, G28U, U29G, C30G, G31C
DNA 1: CAATCTGAATTCCGGTCTCCC
DNA 2: TGGTGGCTACGACGGGATT
B38: CUGGCUG (DNA:RNA)
RNA: B10 RNA with G26U, C27G, U29C, C30U
DNA 1: CAATCTGAATTCCGGTCTCCC
DNA 2: TGGTGGCTACGACGGGATT
B39: UGGCUGU (DNA:RNA)
RNA: B10 RNA with C25U, C27G, G28C, C30G, G31U
DNA 1: CAATCTGAATTCCGGTCTCCC
DNA 2: TGGTGGCTACGACGGGATT

Positions count from the first letter of the chain named. Whole data set: some 16,000 sequences, median “ka relative to ugcaugu” near 0.0091, cut for the highest 2% near 0.032. What follows is part of a selection rich in the highest values, with near analogues and random picks from the rest.

This assay concerns the target T1, RBFOX1 RRM. Nature of the assay: EMSA; HiTS-Eq, 1 nM pool, 10 min; buffer printed only for the single-RNA assays: 10 mM Tris pH 7.5, 150 mM NaCl, 3.4 mM EDTA, 0.001% NP-40, 30 C. The note with it: tags: His6 N-terminal (pET28a); label: 5' 32P. In a few lines: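 Purified RbFox RRM, wild type or mutant, was incubated for 10 min in 50 µL with 1 nM of a 5′-radiolabelled RNA pool carrying 7 randomized nucleotides, whose flanks were annealed to DNA oligonucleotides, over a series of increasing protein concentrations. Unbound RNA was resolved on 8% native PAGE, cut out, reverse-transcribed, barcoded by PCR and sequenced on an Illumina HiSeq 2500. Relative association constants were derived from changes in read counts for each RNA species versus the control reaction and normalised to the cognate motif.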
Turning to B1, the binding signal was 0.00101 KA relative to UGCAUGU.

Regarding B2, the binding signal is 0.00423 KA relative to UGCAUGU.

For the molecule B3, the binding signal was 0.0101 KA relative to UGCAUGU.

Turning to B4, the binding signal was 0.00375 KA relative to UGCAUGU.

B5: the binding signal was 0.00739 KA relative to UGCAUGU.

Regarding B6, the binding signal was 0.0124 KA relative to UGCAUGU.

Consider B7, for which the binding signal is 0.0187 KA relative to UGCAUGU.

Take B8: the binding signal is 0.00814 KA relative to UGCAUGU.

On to B9, for which the binding signal was 0.0376 KA relative to UGCAUGU.

With B10, the binding signal was 0.0133 KA relative to UGCAUGU.

Consider B11, for which the binding signal was 0.0306 KA relative to UGCAUGU.

For the molecule B12, the binding signal was 0.0416 KA relative to UGCAUGU.

For B13, the binding signal is 0.0118 KA relative to UGCAUGU.

Regarding B14, the binding signal is 0.00754 KA relative to UGCAUGU.

As for B15, the binding signal was 0.0136 KA relative to UGCAUGU.

As to B16, the binding signal was 0.0133 KA relative to UGCAUGU.

As for B17, the binding signal was 0.0114 KA relative to UGCAUGU.

Regarding B18, the binding signal was 0.062 KA relative to UGCAUGU.

Turning to B19, the binding signal was 0.00949 KA relative to UGCAUGU.

As to B20, the binding signal was 0.0317 KA relative to UGCAUGU.

Consider B21, for which the binding signal is 0.0168 KA relative to UGCAUGU.

In the case of B22, the binding signal is 0.0108 KA relative to UGCAUGU.

For B23, the binding signal was 0.0166 KA relative to UGCAUGU.

For B24, the binding signal is 0.0121 KA relative to UGCAUGU.

Take B25: the binding signal is 0.00712 KA relative to UGCAUGU.

B26: the binding signal was 0.00773 KA relative to UGCAUGU.

For B27, the binding signal was 0.0043 KA relative to UGCAUGU.

With B28, the binding signal is 0.021 KA relative to UGCAUGU.

As to B29, the binding signal is 0.0406 KA relative to UGCAUGU.

B30: the binding signal was 0.0219 KA relative to UGCAUGU.

As to B31, the binding signal is 0.0179 KA relative to UGCAUGU.

B32: the binding signal was 0.0289 KA relative to UGCAUGU.

Turning to B33, the binding signal is 0.0362 KA relative to UGCAUGU.

For the molecule B34, the binding signal is 0.0197 KA relative to UGCAUGU.

On to B35, for which the binding signal is 0.0106 KA relative to UGCAUGU.

In the case of B36, the binding signal was 0.0211 KA relative to UGCAUGU.

Turning to B37, the binding signal is 0.011 KA relative to UGCAUGU.

Turning to B38, the binding signal was 0.0348 KA relative to UGCAUGU.

Consider B39, for which the binding signal is 0.0395 KA relative to UGCAUGU.
